Source: PubChem BioAssay (Tox21)
Several values for one entry are separate records, joined by “and”; a condition that tells them apart may be missing. Equal entries are not always repeated. Results filed as inconclusive are left out. More than one record can exist for a structure, and the calls need not agree. Activity calls are given as the source filed them. Calls follow the shape of the full dose curve.

These compounds were tested against 5-hydroxytryptamine receptor 2A (Homo sapiens) (UniProt P28223) (assay: 5-hydroxytryptamine receptor 2A (HTR2A) small molecule agonists, cell-based qHTS assay (AID 1963587; also: nearly all actives have a fitted effect of over 30% in size)). Conditions: HTR2A-CHO cells, calcium flux fluorescence, agonist mode; series mostly up to 76.8 µM; activation: at the top concentration.
Chain of 5-hydroxytryptamine receptor 2A (Homo sapiens) (P28223 whole entry, looked up): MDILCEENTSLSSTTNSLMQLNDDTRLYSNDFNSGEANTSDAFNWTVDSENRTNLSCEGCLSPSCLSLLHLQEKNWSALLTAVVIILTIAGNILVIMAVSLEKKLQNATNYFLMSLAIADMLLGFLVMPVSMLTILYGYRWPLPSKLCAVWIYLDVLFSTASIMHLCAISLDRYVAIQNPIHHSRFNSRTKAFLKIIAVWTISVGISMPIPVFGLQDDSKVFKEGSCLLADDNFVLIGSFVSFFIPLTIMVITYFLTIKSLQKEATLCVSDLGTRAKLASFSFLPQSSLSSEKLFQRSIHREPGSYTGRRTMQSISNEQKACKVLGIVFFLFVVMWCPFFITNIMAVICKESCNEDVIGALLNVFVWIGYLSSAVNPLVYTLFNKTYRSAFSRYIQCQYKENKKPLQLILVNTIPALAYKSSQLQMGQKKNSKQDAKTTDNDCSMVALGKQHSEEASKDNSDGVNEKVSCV
From the text: National Center for Advancing Translational Sciences [NCATS]
Division of Preclinical Innovation [DPI]
U.S. Environmental Protection Agency [EPA]
National Institutes of Environmental Health Sciences [NIEHS]
National Toxicology Program [NTP]
U.S. Food and Drug Administration [FDA]
The HTR2A receptor is a subtype of the 5-HT2 receptor that belongs to the serotonin receptor family and is a G protein-coupled receptor (GPCR). The HTR2A-CHO cell line stably expressing human 5-hydroxytryptamine receptor 2A (HTR2A) can be used for screening agonists of interactions between 5-HT2 and its ligands. The HTR2A-CHO calcium flux assay is a homogeneous fluorescence-based assay for detecting the intracellular calcium level using FDSS kinetic plate reader system.
HTR2A-CHO cells were dispensed at 2000 cells/3uL/well in 1536-well black-clear bottom plates using a Multidrop Dispenser. After the assay plates were incubated at a 37 C/5% CO2 incubator for 18 h, 3 uL of Dye Loading Buffer was transferred to the assay plate by a Flying Reagent Dispenser. The assay plates were incubated at 37 C for 1h. For agonist mode, 23 nL of compounds dissolved in DMSO, positive controls or DMSO only was transferred to the assay plate by a pin tool. The fluorescence intensity in the plates was measured using FDSS 7000EX kinetic plate reader for 2 min at 1 sec intervals.
% is scaled to controls: 0 for no effect and ±100 for the full control effect; potency is read from the fitted curve at half-maximal effect.

| Structure (SMILES) | Potency | activation |
| --- | --- | --- |
| CC(Br)C(=O)O (stereo not given) | inactive | – |
| COCCl | 22.7 µM (active) and inactive | – |
| c1ccc(NNc2ccccc2)cc1 | inactive | – |
| CN(C)N=O | inactive | – |
| Cc1ccc2cc(C)ccc2c1 | – | -1.38% (inactive) |
| c1ccc(N=Nc2ccccc2)cc1 | inactive | – |
| ClCC(Cl)(Cl)Cl | – | -0.438% (inactive) |
| O=[N+]([O-])c1cc(Cl)c(Cl)c(Cl)c1 | – | -1.8% (inactive) |
| O=C([O-])c1ccccn1.O=C([O-])c1ccccn1.O=C([O-])c1ccccn1.[Cr+3] | – | 6.1% (inactive) |
| COP(N)(=O)SC (stereo not given) | inactive | – |
| O=Cc1ccccc1 | – | -1.72% (inactive) |
| COP(=S)(OC)Oc1cc(Cl)c(Cl)cc1Cl | inactive | – |
| N#CCc1ccccc1 | – | -1.26% (inactive) |
| Cc1ccccc1N | inactive | – |
| CCOP(=O)(O)OCC (tested in a mixture with another compound) | inactive and 19.3 µM (active) | – |
| O=C(CBr)c1ccc(O)cc1 | – | 1.07% (inactive) |
| Nc1ncn[nH]1 | inactive | – |
| Cc1ccc(N)cc1Cl | inactive | – |
| CN1C(=O)NC(=O)C(C)(C2=CCCCC2)C1=O (stereo not given) | – | -0.327% [at 35.6 µM] (inactive) |
| O=C(O)C(F)(F)C(F)(F)C(F)(F)C(F)(F)C(F)(F)C(F)(F)C(F)(F)C(F)(F)C(F)(F)C(F)(F)F | – | -3.04% (inactive) |

| Structure (SMILES) | Potency | activation |
| --- | --- | --- |
| CC(=NC#N)N(C)Cc1ccc(Cl)nc1 | – | -0.549% (inactive) |
| N#CCCC#N | – | -2.5% (inactive) |
| CC(C)OC(=O)Cc1ccccc1 | – | -1.61% (inactive) |
| CCOP(=S)(OCC)O/N=C(\C#N)c1ccccc1 | inactive | – |
| CCN(CCO)CCO | – | 1.96% (inactive) |
| N#CC(Br)Br | inactive | – |
| Nc1ccc(-c2ccc(N)c(Cl)c2)cc1Cl | inactive | – |
| O=P(Cl)(Cl)Cl | – | -0.177% (inactive) |
| O=S1OCC2C(CO1)C1(Cl)C(Cl)=C(Cl)C2(Cl)C1(Cl)Cl (stereo not given) | 43.7 µM (active) and inactive | – |
| COP(=O)(O)OC | – | 0.249% (inactive) |
| O=C(O)C(Br)Br | inactive | – |
| C[N+](=O)[O-] | – | -1.17% (inactive) |
| Nc1c(Cl)c(Cl)nc(C(=O)O)c1Cl | inactive | – |
| c1ccc2c(c1)-c1cccc3cccc-2c13 | inactive | – |
| CCCCCCC1CCOC1=O (stereo not given) | – | 0.218% (inactive) |
| CC(C)=CCN1CC[C@@]2(C)c3cc(O)ccc3C[C@@H]1[C@@H]2C | – | 3.13% (inactive) |
| CCCOC(=O)c1cncn1C(C)c1ccccc1 (stereo not given) | – | -3.89% [at 35.6 µM] (inactive) |
| CCCCOCCOP(=O)(OCCOCCCC)OCCOCCCC | – | 8.26% (inactive) |
| CCOP(=S)(OCC)SCSc1cc(Cl)ccc1Cl | – | 0.123% (inactive) |
| CCOS(C)(=O)=O | – | -0.0436% (inactive) |
